Measured values reported in PubChem BioAssay.
The source made the active and inactive calls.

Columns and labels:
[1] = molecular target: Albumin (Bos taurus) (UniProt P02769); assay: compounds binding labelled BSA control protein – biochemical, small-molecule microarray, Alexa647 label, 635/667 nm fluorescence, artefact control for SMM control protein annotation, profiling panel (AID 1118); details: BSA-A647 binding, fluorescence 635 nm, higher = more signal;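 further: score merges 667 nm emission intensity and signal-to-noise per printed compound spot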
[2] = probe aXIP binding to arrayed compounds – biochemical, NeuroSMM set, 635/667 nm fluorescence, primary screen (AID 1119); details: small-molecule microarray, higher = more signal, called active from +8 up or from −8 down;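 further: probe is the protein aXip251-270 applied at 1 µg/mL to compound-printed slides; binding of probe to printed compounds measured as 667 nm fluorescence plus signal to noise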
[3] = probe aNOTCH3 binding on compound microarray – biochemical, small-molecule microarray, 635/667 nm fluorescence, primary screen (AID 1120); details: higher = more signal;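 further: probe is a biotin-tagged antibody raised against NOTCH3 rather than NOTCH3 protein; score merges spot fluorescence near 667 nm with spot signal to noise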
[4] = probe aNOTCH2 binding on compound microarray – biochemical, small-molecule microarray, 635/667 nm fluorescence, primary screen (AID 1121); details: higher = more signal;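 further: score merges feature fluorescence read at 667 nm with its signal to noise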
[5] = molecular target: Carbonic anhydrase 2 (Homo sapiens) (UniProt P00918); assay: compounds binding carbonic anhydrase 2 – biochemical, small-molecule microarray, Alexa647-labelled CAII, profiling panel (AID 1122); details: CAII-A647 binding fluorescence, higher = more signal
[6] = COS7 lysate on small-molecule microarray, probe aHis, 635 nm (AID 1123); details: COS7 cell lysate, fluorescence, higher = more signal;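 further: z-score combines 667nm fluorescence intensity with signal-to-noise per printed compound spot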
[7] = probe aLAP1 signal on lysate-treated microarray – cell lysate, small-molecule microarray, COS7 lysate, primary screen (AID 1124); details: probe aLAP1, fluorescence, higher = more signal;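 further: lysate comes from COS7 cells expressing LAP1 and is applied at 0.3 µg/mL; score merges spot fluorescence near 667 nm with signal-to-noise over triplicate slides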
[8] = tested on: Sam68 (KHDRBS1); assay: compounds binding KHDRBS1 protein – biochemical, small-molecule microarray, 635 nm fluorescence, primary screen (AID 1125); details: higher = more signal;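 further: score merges 667 nm channel intensity with signal to noise over triplicate slides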
[9] = tested on: Chordin-like protein 2 (CHRDL2); assay: compounds binding chordin-like 2 – biochemical, small-molecule microarray, 635 nm fluorescence, primary screen (AID 1126); details: fluorescence 635 nm, higher = more signal;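 further: printed compound slides probed with Chrdl2 protein at 4 µg/mL for 1 h at 4 C; score merges 667 nm emission intensity with signal to noise over three replicate slides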
[10] = molecular target: Concanavalin-A (Canavalia ensiformis) (UniProt P02866); assay: compounds binding concanavalin A lectin – biochemical, small-molecule microarray, Alexa647 label, 635 nm, artefact control for SMM control protein annotation, primary screen (AID 1127); details: ConA-A647 binding fluorescence, higher = more signal;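 further: z combines 667 nm emission intensity with signal-to-noise across three replicate slides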
[11] = compounds binding Alexa647 anti-His antibody – biochemical, small-molecule microarray, 635 nm fluorescence, artefact control for SMM control protein annotation, primary screen (AID 1128); details: higher = more signal;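 further: score merges feature fluorescence with signal-to-noise for each printed compound spot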
[12] = tested on: Human papillomavirus type 1a E7 protein (residues 1-88); assay: HPV1a E7 small-molecule binders, primary screen, biochemical, small-molecule microarray, residues 1-88, 635 nm (AID 1129); details: small-molecule microarray binding, fluorescence 635 nm; higher = more signal
[13] = molecular target: Focal adhesion kinase 1 (Homo sapiens) (UniProt Q05397); assay: PTK2 protein binding on printed compound slides – biochemical, small-molecule microarray, 635/667 nm fluorescence, BSA, DTT, primary screen (AID 1130); details: 635 nm fluorescence, higher = more signal;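 further: composite of spot emission at 667 nm and signal to noise over triplicate slides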
[14] = tested on: Fibrinogen (Alexa647-labelled); assay: Alexa647-fibrinogen binding to printed small molecules – biochemical, small-molecule microarray, 635/667 nm fluorescence, artefact control for SMM control-protein annotation, profiling panel (AID 1131); details: fibrinogen-A647 binding fluorescence, higher = more signal;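 further: z-score merges 667 nm fluorescence with per-spot signal-to-noise over triplicate slides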
[15] = molecular target: Follistatin (Homo sapiens) (UniProt P19883); assay: FST protein binding to printed compounds – biochemical, small-molecule microarray, 635/667 nm fluorescence, primary screen (AID 1132); details: 635 nm fluorescence, higher = more signal
[16] = molecular target: Fibroblast growth factor 2 (Homo sapiens) (UniProt P09038); assay: basic fibroblast growth factor binding to printed compounds – biochemical, small-molecule microarray, 635/667 nm fluorescence, primary screen (AID 1133); details: FGF2, fluorescence 635/667, higher = more signal
[17] = JC-1 mitochondrial potential readout, lung cancer cells – cell-based, A549, JC-1 fluorescence, basal, 24 h, 100 nL, profiling panel (AID 1138); details: higher = more signal;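 further: A549 lung adenocarcinoma cells under basal conditions with no added stimulus; test concentration not given here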
[18] = tested on: Lefty1; assay: Lefty1 protein binding to printed compounds – biochemical, small-molecule microarray, 635/667 nm fluorescence, primary screen (AID 1139); details: fluorescence 635/667, higher = more signal
[19] = tested on: wheat germ agglutinin (Triticum aestivum), Alexa647-labelled; assay: Alexa647-WGA lectin binding to printed small molecules – biochemical, small-molecule microarray, 635/667 nm fluorescence, artefact control for SMM control-protein annotation, profiling panel (AID 1140); details: WGA-A647 binding, 635 nm fluorescence, higher = more signal;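 further: score merges 667 nm feature emission with signal to noise over triplicate slides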
[20] = molecular target: Luciferin 4-monooxygenase (Photinus pyralis) (UniProt P08659); assay: inhibition of purified Photinus pyralis luciferase – biochemical, luminescence, purified enzyme, 2006 set, primary screen (AID 1141); details: purified firefly luciferase, SteadyGlo luminescence, 30 min; higher = more signal, called active from +8 up or from −8 down;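 further: cell-free assay with purified firefly luciferase at 100 ng per well in PBS; test concentration not given here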
Chain of Luciferin 4-monooxygenase (Photinus pyralis) (P08659 whole entry, looked up): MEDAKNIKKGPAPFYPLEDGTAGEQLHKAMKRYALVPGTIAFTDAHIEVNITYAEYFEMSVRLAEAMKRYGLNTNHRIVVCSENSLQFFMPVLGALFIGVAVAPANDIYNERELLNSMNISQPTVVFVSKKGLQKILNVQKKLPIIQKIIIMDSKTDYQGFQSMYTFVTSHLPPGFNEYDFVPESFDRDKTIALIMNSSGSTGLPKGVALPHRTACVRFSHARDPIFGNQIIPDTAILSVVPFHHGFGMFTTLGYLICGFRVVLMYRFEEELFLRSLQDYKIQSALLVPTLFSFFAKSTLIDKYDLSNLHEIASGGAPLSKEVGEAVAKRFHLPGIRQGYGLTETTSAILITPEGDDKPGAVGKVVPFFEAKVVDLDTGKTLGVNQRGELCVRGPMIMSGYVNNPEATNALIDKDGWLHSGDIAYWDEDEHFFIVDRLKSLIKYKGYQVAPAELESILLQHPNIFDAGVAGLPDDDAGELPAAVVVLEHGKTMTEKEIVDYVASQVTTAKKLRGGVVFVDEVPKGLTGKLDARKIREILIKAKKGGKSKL

Chain of Albumin (Bos taurus) (P02769 whole entry, looked up): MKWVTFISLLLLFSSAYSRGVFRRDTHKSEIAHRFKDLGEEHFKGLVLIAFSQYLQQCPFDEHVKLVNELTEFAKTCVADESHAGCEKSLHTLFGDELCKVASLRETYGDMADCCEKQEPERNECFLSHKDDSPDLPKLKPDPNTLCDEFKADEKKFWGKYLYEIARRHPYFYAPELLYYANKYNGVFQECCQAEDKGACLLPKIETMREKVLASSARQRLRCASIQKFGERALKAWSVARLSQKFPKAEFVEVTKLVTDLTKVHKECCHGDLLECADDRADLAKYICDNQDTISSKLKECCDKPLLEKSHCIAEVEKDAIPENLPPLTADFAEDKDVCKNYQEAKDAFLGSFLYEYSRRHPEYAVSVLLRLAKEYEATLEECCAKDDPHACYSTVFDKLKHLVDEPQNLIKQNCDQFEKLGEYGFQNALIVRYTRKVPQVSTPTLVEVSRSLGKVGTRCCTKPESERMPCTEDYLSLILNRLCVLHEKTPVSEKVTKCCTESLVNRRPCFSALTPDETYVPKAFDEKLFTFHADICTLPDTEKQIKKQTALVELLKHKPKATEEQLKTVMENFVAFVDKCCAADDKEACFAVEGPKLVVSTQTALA
Chain of Follistatin (Homo sapiens) (P19883 whole entry, looked up): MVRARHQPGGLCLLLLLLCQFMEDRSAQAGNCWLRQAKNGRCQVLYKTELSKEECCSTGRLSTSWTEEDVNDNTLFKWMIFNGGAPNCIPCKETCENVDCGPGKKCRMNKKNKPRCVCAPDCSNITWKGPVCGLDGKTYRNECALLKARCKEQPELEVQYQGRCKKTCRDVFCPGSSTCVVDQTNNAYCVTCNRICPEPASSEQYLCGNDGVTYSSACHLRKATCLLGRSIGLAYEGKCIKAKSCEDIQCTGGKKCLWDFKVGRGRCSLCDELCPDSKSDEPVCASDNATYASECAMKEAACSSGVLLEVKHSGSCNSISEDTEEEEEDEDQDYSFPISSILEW
Chain of Focal adhesion kinase 1 (Homo sapiens) (Q05397 whole entry, looked up): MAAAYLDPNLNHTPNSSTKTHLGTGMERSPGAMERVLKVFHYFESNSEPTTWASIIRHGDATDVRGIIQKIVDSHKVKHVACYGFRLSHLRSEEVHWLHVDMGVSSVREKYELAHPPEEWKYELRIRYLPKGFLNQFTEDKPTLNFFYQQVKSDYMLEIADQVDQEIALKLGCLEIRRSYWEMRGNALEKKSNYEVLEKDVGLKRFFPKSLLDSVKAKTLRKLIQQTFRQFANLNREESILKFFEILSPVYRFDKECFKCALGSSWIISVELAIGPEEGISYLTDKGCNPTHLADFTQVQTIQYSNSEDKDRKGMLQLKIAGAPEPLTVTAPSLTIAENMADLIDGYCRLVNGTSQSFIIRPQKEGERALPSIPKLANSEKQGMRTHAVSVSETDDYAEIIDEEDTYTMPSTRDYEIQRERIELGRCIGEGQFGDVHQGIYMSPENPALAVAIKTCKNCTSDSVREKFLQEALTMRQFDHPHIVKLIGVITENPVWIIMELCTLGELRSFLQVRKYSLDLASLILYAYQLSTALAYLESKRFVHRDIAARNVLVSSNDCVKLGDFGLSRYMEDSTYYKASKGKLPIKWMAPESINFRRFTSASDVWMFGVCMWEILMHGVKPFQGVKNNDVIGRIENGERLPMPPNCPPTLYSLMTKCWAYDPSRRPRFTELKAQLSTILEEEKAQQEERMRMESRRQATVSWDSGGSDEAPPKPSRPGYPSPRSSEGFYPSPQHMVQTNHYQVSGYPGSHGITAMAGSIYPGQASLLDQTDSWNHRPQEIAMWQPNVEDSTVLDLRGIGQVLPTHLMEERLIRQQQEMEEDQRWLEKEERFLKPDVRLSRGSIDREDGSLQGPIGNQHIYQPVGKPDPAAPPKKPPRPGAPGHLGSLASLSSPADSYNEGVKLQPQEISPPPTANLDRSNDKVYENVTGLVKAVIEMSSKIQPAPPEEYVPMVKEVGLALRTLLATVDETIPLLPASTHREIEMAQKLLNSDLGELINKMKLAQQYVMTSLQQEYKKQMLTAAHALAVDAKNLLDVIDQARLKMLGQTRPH
Chain of Concanavalin-A (Canavalia ensiformis) (P02866 whole entry, looked up): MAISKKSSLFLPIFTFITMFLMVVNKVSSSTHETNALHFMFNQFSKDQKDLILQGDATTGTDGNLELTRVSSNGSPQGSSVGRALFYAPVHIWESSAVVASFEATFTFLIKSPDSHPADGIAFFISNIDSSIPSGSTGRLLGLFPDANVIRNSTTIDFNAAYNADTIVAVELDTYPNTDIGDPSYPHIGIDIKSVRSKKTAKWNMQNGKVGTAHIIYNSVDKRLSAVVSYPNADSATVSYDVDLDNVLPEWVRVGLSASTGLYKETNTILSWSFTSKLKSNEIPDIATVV
Chain of Fibroblast growth factor 2 (Homo sapiens) (P09038 whole entry, looked up): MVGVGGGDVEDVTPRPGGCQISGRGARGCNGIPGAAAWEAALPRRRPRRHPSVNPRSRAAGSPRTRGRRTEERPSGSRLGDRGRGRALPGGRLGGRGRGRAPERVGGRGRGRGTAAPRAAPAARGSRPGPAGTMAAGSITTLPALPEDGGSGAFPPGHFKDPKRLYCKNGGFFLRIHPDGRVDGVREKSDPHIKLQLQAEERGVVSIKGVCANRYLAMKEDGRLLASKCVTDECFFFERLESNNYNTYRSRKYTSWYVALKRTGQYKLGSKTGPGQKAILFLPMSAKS

| SMILES | composite z-score [1] | composite Z-score [2] | composite z-score [3] | composite z-score [4] | composite z-score [5] | composite z-score [6] | composite z-score [7] | composite z-score [8] | composite z-score [9] | composite z-score [10] | composite z-score [11] | composite z-score [12] | composite z-score [13] | composite z-score [14] | composite z-score [15] | composite z-score [16] | z-score [17] | composite z-score [18] | composite z-score [19] | z-score [20] |
| --- | --- | --- | --- | --- | --- | --- | --- | --- | --- | --- | --- | --- | --- | --- | --- | --- | --- | --- | --- | --- |
| COc1ccc([Si](C)(C)[C@@H]2[C@@H](CCO)O[C@]3(C(=O)N(Cc4ccc(N(C=O)c5ccccc5)cc4)c4ccccc43)[C@H]2C)cc1 | 0.842 | -0.119 (inactive) | 0.0842 | -0.0621 | 0.285 | 0.313 | -0.456 | 0.495 | -0.402 | 0.786 | 0.297 | 0.34 | 0.0744 | 0.845 | 0.735 | 0.526 | -0.0272 | 0.0434 | 1.06 | 0.0379 (inactive) |
| O=C1C[C@@](C(=O)NC2CC2)(c2ccc([N+](=O)[O-])cc2)[C@@H](c2ccc(CO)cc2I)N1C1CCCCC1 | 0.554 | 0.142 (inactive) | 0.0596 | -0.14 | 0.452 | 1.77 | -0.0328 | 1.29 | 0.397 | 1.04 | 0.342 | 1.24 | -0.109 | 0.895 | 1.24 | 1.27 | 1.75 | 1.14 | 0.587 | -0.234 (inactive) |
| C=C[C@H](CO)NS(=O)(=O)c1ccc(Br)cc1 | 0.158 | 0.058 (inactive) | 0.234 | -0.127 | -0.0876 | 1 | 0.117 | 0.562 | 0.704 | 0.549 | 0.461 | 0.446 | 0.179 | 0.28 | 1.06 | 0.464 | 1.19 | 0.28 | 0.279 | -0.877 (inactive) |
| NC(=O)NCC#Cc1ccc2c(c1)[C@]1(C(=O)N2)[C@H](C(N)=O)[C@H]2C(=O)O[C@H](c3ccccc3)[C@H](c3ccccc3)N2[C@@H]1c1ccc(O)cc1 | -0.0636 | 1.42 (inactive) | 0.286 | 0.668 | 0.688 | 3.15 | 0.505 | 0.652 | -0.034 | -0.279 | -0.407 | -0.655 | -0.209 | 0.513 | 0.336 | 0.383 | -1.27 | -1.01 | 0.623 | -0.192 (inactive) |
| CCOC(=O)C1=C[C@@H](C(C)(C)C)N(S(=O)(=O)c2ccc(C)cc2)[C@H]1c1ccc(F)cc1 | 0.316 | -0.171 (inactive) | 0.169 | -0.0254 | 0.287 | 1.61 | 0.397 | 1.29 | 0.16 | 0.819 | 0.416 | 1.21 | -0.225 | 0.939 | 1.05 | 0.553 | 3.65 | 0.96 | 0.723 | 1.53 (inactive) |
| CC[C@@H]1C=C(C(=O)O)[C@H](c2ccc(Br)cc2)N1S(=O)(=O)c1ccc(C)cc1 | 0.66 | 0.142 (inactive) | 0.167 | -0.0649 | 0.709 | 2.01 | 0.98 | 0.93 | 0.173 | 0.882 | 0.153 | 1.04 | 0.453 | 0.886 | 0.076 | -0.0934 | -0.785 | 0.0429 | 0.554 | 0.942 (inactive) |
| C=CCN1C(=O)[C@]2(O[C@H](CCn3cc([C@H](O)c4ccccc4)nn3)[C@@H]([Si](C)(C)c3ccc(OC)cc3)[C@@H]2C)c2cc(N3CCC3=O)ccc21 | 0.621 | 0.156 (inactive) | -0.226 | -0.0826 | 0.337 | 0.855 | 0.407 | 0.564 | 0.587 | 0.882 | 0.211 | 1.16 | 0.309 | -0.713 | 1.28 | 0.792 | 1.37 | 1.2 | 0.386 | 0.114 (inactive) |
| COc1ccc(C(O)C2C=CC3C(=O)N(Cc4ccccc4)C(=O)C3N2n2cnnc2)cc1OCc1ccccc1 (stereo not given) | 0.799 | -1.19 (inactive) | 0.0493 | -0.152 | 0.771 | 1.5 | -0.276 | 0.953 | -0.34 | 0.681 | -0.259 | 0.48 | 1.23 | 0.303 | 0.319 | -0.385 | -1.03 | 0.341 | 0.194 | 1.77 (inactive) |
| CN(C)C(=O)[C@]1(Cc2ccccc2N=[N+]=[N-])N=C(c2ccc(OCCCO)cc2)O[C@@H]1c1ccccc1N=[N+]=[N-] | 0.872 | -1.05 (inactive) | 0.201 | 0.134 | 0.556 | 2.85 | 0.274 | 1.29 | -0.206 | 1.14 | 2.42 | 1.18 | 0.646 | 1.01 | 1.27 | 1.26 | 1.1 | 0.513 | 1.21 | -3.94 (inactive) |
| COc1ccc(C#Cc2ccc3c(c2)[C@]2(C(=O)N3)[C@H](C(=O)NC[C@H](O)c3ccccc3)[C@H]3C(=O)O[C@H](c4ccccc4)[C@H](c4ccccc4)N3[C@@H]2c2ccc(O)cc2)cc1 | 0.186 | 0.658 (inactive) | 0.0585 | -0.139 | 0.566 | 2.46 | 0.624 | 1.29 | -0.0259 | 1.13 | 2.71 | 1.23 | 0.521 | 0.901 | 1.08 | 0.811 | -1.57 | 0.767 | 0.947 | 0.656 (inactive) |
| CCS[C@H]1[C@@H](C(=O)O)[C@H](c2ccc(C)cc2)N(S(=O)(=O)c2ccc(C)cc2)[C@@H]1CC | 0.804 | -0.0164 (inactive) | 0.372 | 0.0431 | 0.519 | 1.77 | 0.5 | 1.32 | -0.467 | 0.615 | 1.12 | 1.24 | 0.353 | 0.715 | 0.714 | -0.0028 | -0.223 | -0.0097 | 0.652 | 1.16 (inactive) |
